PubChem BioAssay (NCATS)
Records with an inconclusive call do not appear. Calls of active or inactive are those of the source. Unless noted, calls come from the whole dose curve; as a rule, active = well fitted curve in either direction with a large enough effect (not every such curve was filed as active); inconclusive = small, poorly fitted or top-dose-only effect, or another doubt; inactive = flat fitted curve, though single readings scatter.

What was measured:
[1] = biological target: Lysosomal acid glucosylceramidase (Homo sapiens) (UniProt P04062); test: Glucocerebrosidase-p2 (AID 348; in the data active = potency below about 10 µM; note: potency is the fitted concentration of half-maximal effect); settings: purified GBA, blue fluorogenic substrate, 40 min
Procedure, shortened: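 Compounds titrated from 0.6 nM upwards against 0.2 nM enzyme in pH 5.9 citric acid/KH2PO4, taurocholate, tween-20; blue fluorogenic substrate 80 uM, 40 min room temperature, stopped and read Ex 365/Em 440 for AC50.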

[2] = AP1 Signaling Pathway (AID 357); settings: ME-180 AP-1-bla reporter, EGF-induced, beta-lactamase ratio, 5 h; at 7.69 µM (top of the series) unless noted; note: % is set by controls: 0 for no effect and ±100 for the full control effect
Procedure, shortened: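 AP-1-bla ME-180 cells with beta-lactamase reporter under AP-1 response element, stimulated with EC50 EGF; compounds titrated, 5 hours at 37 degrees Celsius. CCF4 read at 460/530 nm ratio; positive and negative modulators judged by AC50.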

[3] = Stat Signaling Pathway (AID 446); settings: ME-180 (cervical carcinoma) SIE beta-lactamase reporter, IL-6 stimulated, 5 h; at 7.69 µM (top of the series) unless noted;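 note: ME-180 cervical cancer cells given 40 pM IL-6 alongside compound; SIE-controlled beta-lactamase reporter measured as 460/530 nm FRET emission ratio; % is set by controls: 0 for no effect and ±100 for the full control effect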
Procedure, shortened: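 IL-6/STAT signaling read in ME-180 cells via an SIE beta-lactamase reporter. Stimulus was 40 pM IL-6 (its AC50) for 5 hrs, so both activation and inhibition register.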

[4] = biological target: Glucocorticoid receptor (Homo sapiens) (UniProt P04150); test: GR-EFC Redistribution (AID 451; calls by dose curve; note: potency is the fitted concentration of half-maximal effect); settings: CHO-K1 GR-EFC translocation, beta-gal luminescence, 2 h
Procedure, shortened: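 Translocation of GR-ED fusion to nuclear EA restores b-gal, read by luminescence after 1 h room-temperature detection. Engineered CHO-K1 biosensor cells, 1,000/well, exposed 2 h at 37 C to titrations up to 46 uM final.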

[5] = biological target: Mitogen-activated protein kinase 10 (Mus musculus) (UniProt Q61831); test: JNK3 AlphaScreen Assay (AID 530); settings: JNK3 lysate, c-Jun phosphorylation; series mostly up to 57.1 µM;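 note: kinase came from lysate of stimulated human HepG2 cells; signal reports phosphorylation of biotinylated GST-cJun 1-79 at Ser73 with 10 µM ATP; % is set by controls: 0 for no effect and ±100 for the full control effect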
Procedure, shortened: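 Room-temperature AlphaScreen kinase assay; pre-activated HepG2 lysate as JNK3 source, biotin-GST-cJun(1-79) substrate, 10 uM ATP, compound 15 min preincubation.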

[6] = qHTS Assay for Lipid Storage Modulators (AID 1519; calls by dose curve); settings: Drosophila S3 cells, BODIPY lipid droplet/cell ratio, laser cytometry, cells loaded with oleic acid; for activity change, negative = inhibition: at 57.5 µM (top of the series)
Procedure, shortened: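 Cells seeded at 5,000 per well were treated with compounds over a concentration series and loaded with oleic acid (400 uM, as added). Lipid droplet fluorescence (488 nm excitation, 500-530 nm channel) was read by laser-scanning cytometry and normalized to 20 uM Triacsin C.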

[7] = biological target: 3',5'-cyclic-AMP phosphodiesterase 4B (Homo sapiens) (UniProt Q07343); test: qHTS Assay for Inhibitors of PDE-IV (AID 607; active = well fitted activation curve with a large enough effect in the main read-out, with a control signal flat, not every such curve was filed as active; note: % of control where 0% means no effect); settings: HEK293 ACTOne CNG channel cells, membrane potential fluorescence; series mostly up to 22.9 µM
Procedure, shortened: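 Live HEK293 cells with a modified cyclic nucleotide-gated (CNG) channel report intracellular cAMP via membrane-potential dye fluorescence (ex 535/em 590 nm). Endogenous PDE-IV was targeted. Compounds were tested at up to 22.9 uM final; RO 20-1724 100 uM served as control.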

[8] = NFAT Signaling Pathway (AID 444); settings: Jurkat NFAT-bla M1, carbachol, beta-lactamase ratio, 5 h; at 7.69 µM (top of the series) unless noted;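 note: carbachol stimulus at about its EC50 of 1 µM final; % is set by controls: 0 for no effect and ±100 for the full control effect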
Procedure, shortened: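 Read-out: CCF4 FRET ratio (460 nm/530 nm) after 1 h RT dye loading, used for %activity and AC50 from titration series. Cells: Jurkat NFAT-β-lactamase/M1 line, treated with compound plus 1 uM carbachol for 5 h, 37 °C.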

[9] = biological target: Glucocorticoid receptor (Homo sapiens) (UniProt P04150); test: GR-GFP Redistribution (AID 450;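 active = compounds whose dose series gives a full or clear partial fitted curve of increased nuclear translocation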; note: potency is the fitted concentration of half-maximal effect); settings: U2OS GR-GFP nuclear translocation, laser cytometry, 2 h
[10] = biological target: Cytochrome P450 3A4 (Homo sapiens) (UniProt P08684); test: qHTS Assay for Activators of Cytochrome P450 3A4 (AID 885; active = well fitted activation curve with a large enough effect; note: nearly all actives have a fitted effect of over 65% in size); settings: recombinant CYP3A4, Luciferin-PPXE luminescence, 60 min; series mostly up to 57.1 µM
Procedure, shortened: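 Quantitative HTS format: compounds preincubated with 20nM human CYP3A4 and Luciferin-PPXE substrate at KM, reaction started by NADPH regeneration, stopped after 60 min, luciferase luminescence read 20 min later.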

[11] = measured here: cell count channel max response
[12] = measured here: lipid channel max response

3',5'-cyclic-AMP phosphodiesterase 4B (Homo sapiens), sequence (Q07343 whole entry, looked up): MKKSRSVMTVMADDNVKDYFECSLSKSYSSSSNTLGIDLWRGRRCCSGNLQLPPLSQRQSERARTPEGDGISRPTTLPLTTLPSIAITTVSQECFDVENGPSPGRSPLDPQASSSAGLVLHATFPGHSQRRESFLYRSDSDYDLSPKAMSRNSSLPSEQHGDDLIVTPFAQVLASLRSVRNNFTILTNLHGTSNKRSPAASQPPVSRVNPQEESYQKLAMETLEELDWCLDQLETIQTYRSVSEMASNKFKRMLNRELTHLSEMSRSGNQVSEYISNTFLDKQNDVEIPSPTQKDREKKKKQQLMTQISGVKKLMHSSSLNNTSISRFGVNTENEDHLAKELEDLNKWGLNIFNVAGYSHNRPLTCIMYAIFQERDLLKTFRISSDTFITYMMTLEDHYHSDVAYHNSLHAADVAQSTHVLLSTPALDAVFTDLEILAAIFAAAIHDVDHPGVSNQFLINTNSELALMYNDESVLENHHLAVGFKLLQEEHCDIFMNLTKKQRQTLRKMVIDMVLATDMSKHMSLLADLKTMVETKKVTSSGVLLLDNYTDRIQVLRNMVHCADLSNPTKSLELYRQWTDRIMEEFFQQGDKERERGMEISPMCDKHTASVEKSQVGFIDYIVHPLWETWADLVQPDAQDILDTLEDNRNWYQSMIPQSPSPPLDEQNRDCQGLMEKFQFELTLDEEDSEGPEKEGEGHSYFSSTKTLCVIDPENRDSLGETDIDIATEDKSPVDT
Lysosomal acid glucosylceramidase (Homo sapiens), sequence (P04062 whole entry, looked up): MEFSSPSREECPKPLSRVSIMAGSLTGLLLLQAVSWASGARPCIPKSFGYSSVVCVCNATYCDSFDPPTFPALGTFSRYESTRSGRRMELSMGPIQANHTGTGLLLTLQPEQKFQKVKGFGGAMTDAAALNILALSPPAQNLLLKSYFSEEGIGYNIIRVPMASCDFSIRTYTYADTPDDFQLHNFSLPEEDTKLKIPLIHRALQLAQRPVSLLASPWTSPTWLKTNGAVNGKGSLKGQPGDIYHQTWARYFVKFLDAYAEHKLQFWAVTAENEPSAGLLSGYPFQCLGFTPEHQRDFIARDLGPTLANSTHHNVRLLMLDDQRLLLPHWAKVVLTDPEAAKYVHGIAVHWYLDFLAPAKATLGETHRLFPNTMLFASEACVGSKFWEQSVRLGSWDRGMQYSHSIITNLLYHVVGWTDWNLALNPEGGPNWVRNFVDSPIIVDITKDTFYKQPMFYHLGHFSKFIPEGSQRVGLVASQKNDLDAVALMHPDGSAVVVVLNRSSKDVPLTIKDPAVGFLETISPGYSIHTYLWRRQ
Glucocorticoid receptor (Homo sapiens), sequence (P04150 whole entry, looked up, the tested form may be a part): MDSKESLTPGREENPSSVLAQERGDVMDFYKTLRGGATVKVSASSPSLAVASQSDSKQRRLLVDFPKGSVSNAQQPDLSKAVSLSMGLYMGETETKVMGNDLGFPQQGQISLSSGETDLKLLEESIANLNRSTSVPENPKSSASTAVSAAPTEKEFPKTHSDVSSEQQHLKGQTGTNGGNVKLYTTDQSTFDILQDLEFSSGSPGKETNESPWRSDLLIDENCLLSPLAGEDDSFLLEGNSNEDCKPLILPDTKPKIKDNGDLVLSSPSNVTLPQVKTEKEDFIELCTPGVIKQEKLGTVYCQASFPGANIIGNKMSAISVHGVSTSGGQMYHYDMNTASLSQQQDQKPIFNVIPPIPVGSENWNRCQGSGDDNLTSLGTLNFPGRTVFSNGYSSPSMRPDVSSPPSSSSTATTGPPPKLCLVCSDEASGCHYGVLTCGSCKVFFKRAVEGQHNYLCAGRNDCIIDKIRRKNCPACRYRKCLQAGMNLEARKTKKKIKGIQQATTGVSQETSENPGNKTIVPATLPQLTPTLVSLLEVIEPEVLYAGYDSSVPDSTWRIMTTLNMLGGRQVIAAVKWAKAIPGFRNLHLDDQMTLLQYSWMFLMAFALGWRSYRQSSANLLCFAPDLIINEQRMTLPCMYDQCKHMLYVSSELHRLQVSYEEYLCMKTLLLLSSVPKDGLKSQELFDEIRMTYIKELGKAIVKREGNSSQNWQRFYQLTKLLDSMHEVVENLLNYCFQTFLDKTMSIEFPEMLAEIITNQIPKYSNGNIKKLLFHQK
Cytochrome P450 3A4 (Homo sapiens), sequence (P08684 whole entry, looked up): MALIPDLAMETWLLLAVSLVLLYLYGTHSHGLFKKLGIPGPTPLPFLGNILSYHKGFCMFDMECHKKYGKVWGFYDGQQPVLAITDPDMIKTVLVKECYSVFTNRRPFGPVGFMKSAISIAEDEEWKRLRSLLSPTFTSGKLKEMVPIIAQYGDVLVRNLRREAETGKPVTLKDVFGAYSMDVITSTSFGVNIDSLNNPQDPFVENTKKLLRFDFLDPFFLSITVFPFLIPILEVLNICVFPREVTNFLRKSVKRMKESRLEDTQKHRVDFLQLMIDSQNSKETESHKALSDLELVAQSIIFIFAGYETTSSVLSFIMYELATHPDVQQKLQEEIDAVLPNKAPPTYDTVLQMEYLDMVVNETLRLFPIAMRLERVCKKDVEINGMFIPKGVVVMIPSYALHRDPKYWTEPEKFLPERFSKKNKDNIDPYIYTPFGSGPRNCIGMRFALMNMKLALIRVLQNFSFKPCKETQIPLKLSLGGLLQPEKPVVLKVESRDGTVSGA

SMILES: Cc1noc(C)c1C(=O)N1CCC2(CC1)CCN(c1ccccn1)CC2
- Potency [1]: > 11.4 µM (inactive)
- activity change, negative = inhibition [2]: 0.789% (inactive)
- activity, negative = inhibition [3]: -0.0391% (inactive)
- Potency [4]: > 46 µM (inactive)
- Potency [5]: inactive
- activity change, negative = inhibition [6]: 5.25% (inactive)
- max response [6, 11]: 8.43%
- max response [6, 12]: 16.7%

SMILES: COc1ccc(NC(=O)N2CCC3(CC2)CCN(C(=O)c2cc(C(F)(F)F)cc(C(F)(F)F)c2)CC3)cc1
- Potency [1]: > 11.4 µM (inactive)
- activity change, negative = inhibition [2]: -5.96% (inactive)
- activity, negative = inhibition [3]: -5.72% (inactive)
- Potency [4]: > 46 µM (inactive)
- Potency [5]: inactive
- Potency [7]: inactive
- activity change, negative = inhibition [6]: -8% (inactive)
- max response [6, 11]: 3.79%
- max response [6, 12]: -1.48%

SMILES: O=C(c1cccc(F)c1)N1CCC[C@@]2(CCN(Cc3ccccc3)C2)C1
- Potency [1]: > 11.4 µM (inactive)
- activity change, negative = inhibition [2]: -3.14% (inactive)
- activity change, negative = inhibition [8]: -11.7% (inactive)
- activity, negative = inhibition [3]: 9.35% (inactive)
- Potency [4]: > 46 µM (inactive)
- Potency [5]: inactive
- Potency [7]: inactive
- activity change, negative = inhibition [6]: -0.915% (inactive)
- max response [6, 11]: 11.6%
- max response [6, 12]: 12%

SMILES: COc1ccc(Oc2ncc3nc(CCc4ccccc4)c(=O)n(C)c3n2)cc1
- Potency [1]: > 11.4 µM (inactive)
- activity change, negative = inhibition [2]: -17.4% (inactive)
- activity change, negative = inhibition [8]: 2.43% (inactive)
- activity, negative = inhibition [3]: -11.3% (inactive)
- Potency [9]: > 9.22 µM (inactive)
- Potency [4]: > 46 µM (inactive)
- Potency [5]: inactive
- Potency [10]: inactive
- activity change, negative = inhibition [6]: -3.44% (inactive)
- max response [6, 11]: 9.28%
- max response [6, 12]: 8.21%

SMILES: COc1ccc2[nH]cc(CCNc3ncnc4ccc(-c5ccc(C(=O)N(C)C)cc5)cc34)c2c1
- Potency [1]: > 11.4 µM (inactive)
- activity change, negative = inhibition [2]: -28% (inactive)
- activity change, negative = inhibition [8]: 5.5% (inactive)
- activity, negative = inhibition [3]: -28.2% (inactive)
- Potency [9]: > 46 µM (inactive)
- Potency [4]: > 46 µM (inactive)
- Potency [5]: inactive
- Potency [7]: inactive
- Potency [10]: inactive
- activity change, negative = inhibition [6]: 0.717% (inactive)
- max response [6, 11]: -23.3%
- max response [6, 12]: -23.3%

SMILES: COc1ccccc1CN1CCCC2(CCN(C(=O)c3cc(C(F)(F)F)cc(C(F)(F)F)c3)CC2)C1
- Potency [1]: > 11.4 µM (inactive)
- activity change, negative = inhibition [2]: 16.7% (inactive)
- Potency [4]: > 46 µM (inactive)
- Potency [5]: inactive
- Potency [7]: inactive
- activity change, negative = inhibition [6]: 3.12% (inactive)
- max response [6, 11]: -3.38%
- max response [6, 12]: 1.79%

SMILES: O=C(Oc1ccccc1)N1CCC2(CCCN(c3ccncc3)C2)CC1
- Potency [1]: > 11.4 µM (inactive)
- activity change, negative = inhibition [2]: 14.2% (inactive)
- activity change, negative = inhibition [8]: -80.6% (active)
- activity, negative = inhibition [3]: 18.8% (inactive)
- Potency [4]: > 46 µM (inactive)
- Potency [5]: inactive
- Potency [7]: inactive
- activity change, negative = inhibition [6]: 4.64% (inactive)
- max response [6, 11]: 1.04%
- max response [6, 12]: 10.6%

SMILES: Cc1cccc(CNc2ccnc(-c3cccc(NS(C)(=O)=O)c3)n2)c1
- Potency [1]: > 11.4 µM (inactive)
- activity change, negative = inhibition [2]: -18.5% (inactive)
- activity change, negative = inhibition [8]: 9.66% (inactive)
- Potency [9]: > 46 µM (inactive)
- Potency [4]: > 46 µM (inactive)
- Potency [5]: inactive
- Potency [7]: inactive
- activity change, negative = inhibition [6]: 8.1% (inactive)
- max response [6, 11]: 4.58%
- max response [6, 12]: -1.23%
